According to PubChem BioAssay (NCATS):
“And” between values parts separate entries of the source, which are not always exact repeats. Identical values can stand only once. Inconclusive results are not listed. The source made the active and inactive calls. Calls come from the whole dose curve; as a rule, active = well fitted curve in the direction sought with a large enough effect; inconclusive = small, poorly fitted or top-dose-only effect, or another doubt; inactive = no such curve, though single readings can be large; an effect the other way counts as inactive or inconclusive.

Key:
[1] = qHTS of pediatric cancer cell lines to identify multiple opportunities for drug repurposing: Primary screen for TC32 cells (AID 1347089); note: nearly all actives have a fitted effect of over 60% in size; note: potency is the fitted concentration of half-maximal effect
How it was run: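 Luminescent ATP read-out (CellTiter-Glo) of metabolically active TC32 cells after 48 h exposure. Concentration-response curves came from 11-point (MIPE, 0.78 nM–46 µM) or 8-point (NPC, 0.59 nM–46 µM) primary titrations; follow-up used 11 points.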

[2] = qHTS of pediatric cancer cell lines to identify multiple opportunities for drug repurposing: Primary screen for DAOY cells (AID 1347090); note: nearly all actives have a fitted effect of over 55% in size; note: potency is the fitted concentration of half-maximal effect
How it was run: (§1)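 Eight- or eleven-point concentration series, 48 h treatment at 37 degrees C in growth media; readout CellTiter-Glo luminescence. Potency and efficacy were taken from the concentration-response curves.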

[3] = qHTS of pediatric cancer cell lines to identify multiple opportunities for drug repurposing: Primary screen for SJ-GBM2 cells (AID 1347091); note: potency is the fitted concentration of half-maximal effect
How it was run: as §1

[4] = qHTS of pediatric cancer cell lines to identify multiple opportunities for drug repurposing: Primary screen for A673 cells (AID 1347092); note: nearly all actives have a fitted effect of over 45% in size; note: potency is the fitted concentration of half-maximal effect
How it was run: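 Cell viability of A673 measured by CellTiter-Glo ATP luminescence after 48 hours compound exposure. Dilution series spanned 0.78 nM to 46 µM (MIPE, 11-point) or 0.59 nM to 46 µM (NPC, 8-point); bortezomib 2.3 uM positive control.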

[5] = qHTS of pediatric cancer cell lines to identify multiple opportunities for drug repurposing: Primary screen for SK-N-MC cells (AID 1347093); note: potency is the fitted concentration of half-maximal effect
How it was run: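 Metabolically active cells were quantified by ATP-dependent luminescence (CellTiter-Glo, 15 min at room temperature) following 48 h treatment. Cells had been plated at 500-1,000 per well and settled for 5 h beforehand.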

[6] = qHTS of pediatric cancer cell lines to identify multiple opportunities for drug repurposing: Primary screen for BT-37 cells (AID 1347094); note: potency is the fitted concentration of half-maximal effect
How it was run: (§2)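 Cells seeded at 500-1,000 cells/well in growth media, rested 5 hours at 37 degrees C, 5% CO2, then dosed; MIPE compounds at 11-point (from 0.78 nM) and NPC at 8-point (from 0.59 nM) final concentrations. Viability by CellTiter-Glo luminescence after 48 hours.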

[7] = qHTS of pediatric cancer cell lines to identify multiple opportunities for drug repurposing: Primary screen for NB-EBc1 cells (AID 1347095); note: potency is the fitted concentration of half-maximal effect
How it was run: as §2

[8] = qHTS of pediatric cancer cell lines to identify multiple opportunities for drug repurposing: Primary screen for U-2 OS cells (AID 1347096); note: nearly all actives have a fitted effect of over 50% in size
How it was run: (§3)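 Cells (500-1,000/well) in growth media were settled 5 h at 37 degrees C, then given compounds for 48 h. Viability was read as CellTiter-Glo luminescence. Primary runs used MIPE at 11 points (0.78 nM-46 µM) and NPC at 8 points (0.59 nM-46 µM); follow-ups used 11 points.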

[9] = qHTS of pediatric cancer cell lines to identify multiple opportunities for drug repurposing: Primary screen for Saos-2 cells (AID 1347097); note: nearly all actives have a fitted effect of over 40% in size; note: potency is the fitted concentration of half-maximal effect
How it was run: as §2

[10] = qHTS of pediatric cancer cell lines to identify multiple opportunities for drug repurposing: Primary screen for SK-N-SH cells (AID 1347098); note: nearly all actives have a fitted effect of over 65% in size; note: potency is the fitted concentration of half-maximal effect
How it was run: (§4)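 Cells (500-1,000/well) rested 5 h, then received compounds for 48 h; metabolically active cells were measured by CellTiter-Glo luminescence. Final concentrations spanned up to 46 µM (MIPE, 11-point) or 0.59 nM-46 µM (NPC, 8-point) in primary screens, 11-point in follow-ups.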

[11] = qHTS of pediatric cancer cell lines to identify multiple opportunities for drug repurposing: Primary screen for NB1643 cells (AID 1347099); note: nearly all actives have a fitted effect of over 50% in size; note: potency is the fitted concentration of half-maximal effect
How it was run: as §2

[12] = qHTS of pediatric cancer cell lines to identify multiple opportunities for drug repurposing: Primary screen for LAN-5 cells (AID 1347100); note: potency is the fitted concentration of half-maximal effect
How it was run: as §3

[13] = qHTS of pediatric cancer cell lines to identify multiple opportunities for drug repurposing: Primary screen for BT-12 cells (AID 1347101); note: nearly all actives have a fitted effect of over 25% in size; note: potency is the fitted concentration of half-maximal effect
How it was run: as §4

[14] = qHTS of pediatric cancer cell lines to identify multiple opportunities for drug repurposing: Primary screen for Rh18 cells (AID 1347102); note: nearly all actives have a fitted effect of over 65% in size; note: potency is the fitted concentration of half-maximal effect
How it was run: as §3

[15] = qHTS of pediatric cancer cell lines to identify multiple opportunities for drug repurposing: Primary screen for OHS-50 cells (AID 1347103); note: nearly all actives have a fitted effect of over 40% in size; note: potency is the fitted concentration of half-maximal effect
How it was run: as §4

[16] = qHTS of pediatric cancer cell lines to identify multiple opportunities for drug repurposing: Primary screen for MG 63 (6-TG R) cells (AID 1347105); note: nearly all actives have a fitted effect of over 50% in size; note: potency is the fitted concentration of half-maximal effect
How it was run: as §2

[17] = qHTS of pediatric cancer cell lines to identify multiple opportunities for drug repurposing: Primary screen for control Hh wild type fibroblast cells (AID 1347106);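 note: series mostly up to about 46 µM; a drop in luminescence marks cytotoxicity and a rise apparent proliferation; nearly all actives have a fitted effect of over 55% in size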
How it was run: as §3

[18] = qHTS of pediatric cancer cell lines to identify multiple opportunities for drug repurposing: Primary screen for Rh30 cells (AID 1347107); note: series mostly up to about 46 µM; nearly all actives have a fitted effect of over 75% in size
How it was run: as §3

[19] = qHTS of pediatric cancer cell lines to identify multiple opportunities for drug repurposing: Primary screen for Rh41 cells (AID 1347108); note: nearly all actives have a fitted effect of over 70% in size; note: potency is the fitted concentration of half-maximal effect
How it was run: as §2

[20] = qHTS of pediatric cancer cell lines to identify multiple opportunities for drug repurposing: Primary screen for RD cells (AID 1347104); note: nearly all actives have a fitted effect of over 55% in size; note: potency is the fitted concentration of half-maximal effect
How it was run: as §2

Measured: Potency

NCCS(=O)(=O)O
not listed: [20]
inactive: all other assays above

NC(=O)OCC(COC(N)=O)c1ccccc1
not listed: [9]
inactive: all other assays above

Cc1cc(C(C)(C)C)cc(C)c1CC1=NCCN1
not listed: [5] | [15] | [20]
inactive: all other assays above

COC(=O)Nc1nc2ccc(C(=O)c3cccs3)cc2[nH]1
inactive: [10] | [14] | [17] | [18]
active: [1] 46.6 nM and 236 nM | [2] 11.8 nM and 106 nM | [3] 1 nM and 119 nM | [4] 5.9 nM | [5] 4.7 nM and 94.4 nM | [6] 15.3 nM and 276 nM | [7] 1 nM and 84.1 nM | [9] 4.7 nM and 94.4 nM | [12] 3.3 nM and 119 nM | [13] 19.3 nM and 347 nM | [15] 8.6 nM and 309 nM

CCc1cccc2c3c([nH]c12)C(CC)(CC(=O)O)OCC3 (configuration not stated)
inactive: all assays above

CCOC(=O)C(C)(C)Oc1ccc(Cl)cc1
not listed: [7] | [11] | [20]
inactive: all other assays above

CN(C)C(=N)N=C(N)N
inactive: all assays above

Clc1ccc2c(c1)C(N1CCNCC1)=Nc1ccccc1O2
inactive: all assays above

Cc1ccc(-c2cc(C(F)(F)F)nn2-c2ccc(S(N)(=O)=O)cc2)cc1
active: [9] 16.8 µM
not listed: [5] | [6] | [15] | [19] | [20]
inactive: all other assays above

CCN1CCCC1CNC(=O)c1cc(S(=O)(=O)CC)c(N)cc1OC (configuration not stated)
not listed: [20]
inactive: all other assays above

Cn1c(=O)c2c(ncn2C)n(C)c1=O
not listed: [2] | [20]
inactive: all other assays above

COc1cc2nc(N(C)CCCNC(=O)C3CCCO3)nc(N)c2cc1OC (configuration not stated)
not listed: [2]
inactive: all other assays above

C[C@@H]1CC(=O)NN=C1c1ccc(NN=C(C#N)C#N)cc1
active: [2] 26.6 µM | [4] 23500 nM | [9] 18.7 µM | [11] 26.4 µM | [13] 21.9 µM and 27.6 µM and 24.3 µM | [15] 21.7 µM | [20] 29.6 µM | [16] 10.6 µM
inactive: [1] | [6] | [8] | [14] | [17] | [18]

CCOC(=O)c1ncn2c1CN(C)C(=O)c1cc(F)ccc1-2
not listed: [2]
inactive: all other assays above

CN(CCOc1ccc(NS(C)(=O)=O)cc1)CCc1ccc(NS(C)(=O)=O)cc1
not listed: [2]
inactive: all other assays above

CN(C)CCCN1c2ccccc2CCc2ccc(Cl)cc21
inactive: [1] | [7] | [18] | [19]
active: [3] 23.7 µM | [4] 469 nM | [5] 332 nM and 23.7 µM | [6] 12.2 µM and 24.6 µM | [9] 16.8 µM | [10] 1.52 µM and 24.4 µM | [13] 19.3 µM and 15.5 µM | [15] 13.7 µM and 17.4 µM | [20] 1.48 µM

NS(=O)(=O)c1cc2c(cc1Cl)NCNS2(=O)=O
not listed: [2]
inactive: all other assays above

CC[N+](CC)(CC)CCOc1cccc(OCC[N+](CC)(CC)CC)c1OCC[N+](CC)(CC)CC
not listed: [2]
inactive: all other assays above

CC(C)(C)C(=O)Oc1ccc(S(=O)(=O)Nc2ccccc2C(=O)NCC(=O)O)cc1
not listed: [2] | [20]
inactive: all other assays above

NC(CO)C(=O)NNCc1ccc(O)c(O)c1O (configuration not stated)
active: [4] 23500 nM
not listed: [2] | [12] | [20]
inactive: all other assays above

Nc1nc2c(ncn2COC(CO)CO)c(=O)[nH]1
inactive: [1] | [2] | [7] | [8] | [10] | [11] | [12] | [14] | [20] | [17] | [18]

Nc1c2c(nc3ccccc13)CCCC2
not listed: [2] | [20]
inactive: all other assays above

CC(C)C(=O)Nc1ccc([N+](=O)[O-])c(C(F)(F)F)c1
active: [2] 4.69 µM | [4] 11.8 nM | [9] 0.59 µM | [10] 12.1 µM | [13] 11 µM | [15] 24.6 µM and 432 nM | [19] 11.8 µM
inactive: [1] | [7] | [8] | [12] | [14] | [18]

COc1nc(C)nc(Cl)c1NC1=NCCN1
not listed: [2]
inactive: all other assays above

CC[C@@]1(O)C(=O)OCc2c1cc1n(c2=O)Cc2cc3c(CN(C)C)c(O)ccc3nc2-1
active: [1] 26.4 nM and 131 nM | [3] 94.4 nM and 52.6 nM | [4] 26.6 nM and 118 nM | [5] 6.7 nM and 23.5 nM | [6] 19.5 nM and 86.3 nM | [7] 47.3 nM and 26.4 nM | [9] 29.9 nM and 235 nM | [10] 344 nM and 1.71 µM | [11] 26.6 nM and 296 nM | [12] 47.3 nM and 41.8 nM | [13] 309 nM and 1.37 µM | [14] 473 nM and 1.48 µM | [15] 27.6 nM and 109 nM | [16] 66.8 nM and 296 nM | [19] 2.11 µM and 2.64 µM
